The text below walks through data of PubChem BioAssay.

As usually defined, the inhibition is the drop in the measured response relative to a control, in per cent.

The nature of experiment [1]: antimalarial activity against Dd2 strain (AID 2302;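 active = growth inhibition above 50% at the single 2 µM test dose, taken to imply half-maximal potency below 2 µM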;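 also: 0% = DMSO untreated growth and 100% = chloroquine plus artemisinin killed control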). The settings on record: P. falciparum Dd2 in RBCs, LDH growth readout, 72 h; at 2 µM; hits give high values.
The nature of experiment [2]: HepG2 cytotoxicity, primary screen, cytotoxicity control for P. falciparum antimalarial project, cell-based, ATP luminescence (AID 2303;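 active = inhibition above 50%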;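 also: 0% = DMSO wells and 100% = digitonin-killed cells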). The note with it: HepG2 viability, 24-48 h, at 10 µM, hits give high values.
Experiment [3] has as its target L-lactate dehydrogenase (Plasmodium falciparum (isolate CDC / Honduras)) (UniProt Q27743). Description: PfLDH activity inhibition – cell lysate, 3D7 strain, counter-screen for P. falciparum growth inhibition project (AID 2304).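 Also: 0% = vehicle and 100% = reference inhibitor.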 The settings on record: P. falciparum 3D7 crude extract, LDH APAD/NBT absorbance; at 2 µM; hits give high values. A general note: The purpose of a counterscreen is to sort out artefacts and off-target activity.

Experiment [4] is described as follows: inhibition of 3D7 malaria parasite growth – strain 3D7 (AID 2306).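 Also: 0% = DMSO wells and 100% = chloroquine plus artemisinin control wells.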 The note with it: P. falciparum 3D7 erythrocytic growth, LDH absorbance, 72 h; at 2 µM; hits give high values.
The target in experiment [5] is Calcium-dependent protein kinase 1 (Plasmodium falciparum (isolate 3D7)) (UniProt P62344). Description: PfCDPK1 kinase inhibitors, biochemical, TCAMS library (AID 1159585; cut-off not given, nearly all actives have IC50 up to about 0.98 µM;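 also: inhibitors leave more ATP so luminescence rises with inhibition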). The settings on record: recombinant PfCDPK1, Kinase-Glo ATP depletion luminescence. (In general: Kinase-Glo measures the ATP left after a reaction by luminescence.)
Calcium-dependent protein kinase 1 (Plasmodium falciparum (isolate 3D7)), sequence (P62344 whole entry, looked up): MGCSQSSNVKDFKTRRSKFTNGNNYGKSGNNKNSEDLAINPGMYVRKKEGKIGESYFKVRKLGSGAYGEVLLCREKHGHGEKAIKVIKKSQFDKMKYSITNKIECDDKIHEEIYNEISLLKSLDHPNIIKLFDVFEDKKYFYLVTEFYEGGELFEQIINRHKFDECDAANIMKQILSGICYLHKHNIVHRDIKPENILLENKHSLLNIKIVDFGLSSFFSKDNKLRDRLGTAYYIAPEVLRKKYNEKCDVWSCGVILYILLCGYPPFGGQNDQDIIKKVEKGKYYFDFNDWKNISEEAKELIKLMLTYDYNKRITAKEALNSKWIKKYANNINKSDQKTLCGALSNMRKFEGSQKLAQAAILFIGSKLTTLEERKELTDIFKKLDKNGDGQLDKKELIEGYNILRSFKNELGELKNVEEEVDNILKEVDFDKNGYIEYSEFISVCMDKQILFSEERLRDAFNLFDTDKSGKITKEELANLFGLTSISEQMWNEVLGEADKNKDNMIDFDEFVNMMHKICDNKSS
Experiment [6] concerns the target Plasmodium falciparum protein kinase 6 (PK6, PF3D7_1337100) (UniProt Q8IDW1). The experiment can be described thus: PfPK6 kinase inhibitors, biochemical, TCAMS library (AID 1159586). The settings on record: recombinant PfPK6, Kinase-Glo ATP depletion luminescence.
Experiment [7] has as its target Protein kinase 7 (PK7), Plasmodium falciparum 3D7 (PF3D7_0213400) (UniProt Q7YTF7). The experiment can be described thus: inhibition of Plasmodium PK7 catalytic activity – biochemical, TCAMS antimalarial set, Kinase-Glo luminescence (AID 1159587). The settings on record: recombinant PfPK7, Kinase-Glo ATP depletion luminescence.
In experiment [8] the target is Calcium-dependent protein kinase 4 (Plasmodium falciparum (isolate 3D7)) (UniProt Q8IBS5). The experiment can be described thus: PfCDPK4 kinase inhibitors, biochemical, TCAMS library (AID 1159588; cut-off not given, nearly all actives have IC50 up to about 0.91 µM). The note with it: recombinant PfCDPK4, Kinase-Glo ATP depletion luminescence.
Calcium-dependent protein kinase 4 (Plasmodium falciparum (isolate 3D7)), sequence (Q8IBS5 whole entry, looked up): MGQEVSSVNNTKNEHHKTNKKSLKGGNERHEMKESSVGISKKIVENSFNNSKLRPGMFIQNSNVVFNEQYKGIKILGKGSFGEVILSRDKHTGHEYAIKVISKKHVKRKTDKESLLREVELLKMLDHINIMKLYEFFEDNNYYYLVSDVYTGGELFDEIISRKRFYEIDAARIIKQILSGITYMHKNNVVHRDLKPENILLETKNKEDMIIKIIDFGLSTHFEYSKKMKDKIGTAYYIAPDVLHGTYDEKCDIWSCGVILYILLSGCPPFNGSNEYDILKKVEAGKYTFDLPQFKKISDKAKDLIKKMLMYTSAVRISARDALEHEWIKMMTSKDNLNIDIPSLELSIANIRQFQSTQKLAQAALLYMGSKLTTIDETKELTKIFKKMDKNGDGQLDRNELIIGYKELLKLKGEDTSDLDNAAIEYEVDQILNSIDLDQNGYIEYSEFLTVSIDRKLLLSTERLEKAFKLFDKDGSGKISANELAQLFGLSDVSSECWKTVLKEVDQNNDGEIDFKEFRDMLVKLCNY

The structures appear in SMILES notation. A number with no mark means an inactive call. For some assays here: Potency and affinity values are given separately. Calls of active or inactive are those of the source. Unless noted, no rule for the calls is given here.

Protein kinase 7 (PK7), Plasmodium falciparum 3D7 (PF3D7_0213400), sequence (Q7YTF7 1-343): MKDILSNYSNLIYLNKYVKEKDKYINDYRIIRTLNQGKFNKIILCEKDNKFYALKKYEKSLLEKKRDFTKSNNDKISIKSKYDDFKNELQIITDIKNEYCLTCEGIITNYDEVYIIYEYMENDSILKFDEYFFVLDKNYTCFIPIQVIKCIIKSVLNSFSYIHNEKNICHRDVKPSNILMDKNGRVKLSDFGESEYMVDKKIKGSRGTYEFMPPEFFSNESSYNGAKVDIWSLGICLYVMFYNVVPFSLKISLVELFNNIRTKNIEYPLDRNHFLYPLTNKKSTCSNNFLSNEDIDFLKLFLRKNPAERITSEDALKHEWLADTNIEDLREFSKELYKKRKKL
L-lactate dehydrogenase (Plasmodium falciparum (isolate CDC / Honduras)), sequence (Q27743 whole entry, looked up): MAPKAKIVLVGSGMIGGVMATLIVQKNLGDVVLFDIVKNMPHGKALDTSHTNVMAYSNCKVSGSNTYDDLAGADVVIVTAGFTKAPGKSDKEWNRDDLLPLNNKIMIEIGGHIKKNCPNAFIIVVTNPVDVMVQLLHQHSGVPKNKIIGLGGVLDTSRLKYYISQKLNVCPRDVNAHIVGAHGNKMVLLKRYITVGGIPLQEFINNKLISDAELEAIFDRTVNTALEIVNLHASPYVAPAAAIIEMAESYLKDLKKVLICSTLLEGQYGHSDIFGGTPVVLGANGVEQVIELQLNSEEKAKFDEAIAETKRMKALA
Plasmodium falciparum protein kinase 6 (PK6, PF3D7_1337100), sequence (Q8IDW1 1-305): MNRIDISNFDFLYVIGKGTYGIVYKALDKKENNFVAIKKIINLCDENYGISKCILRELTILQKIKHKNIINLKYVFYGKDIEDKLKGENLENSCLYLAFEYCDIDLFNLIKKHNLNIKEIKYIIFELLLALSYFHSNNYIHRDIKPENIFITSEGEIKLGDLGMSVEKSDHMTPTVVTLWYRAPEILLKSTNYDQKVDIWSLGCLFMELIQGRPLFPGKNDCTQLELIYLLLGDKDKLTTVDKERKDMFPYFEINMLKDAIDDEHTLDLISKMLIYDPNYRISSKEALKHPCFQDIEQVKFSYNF

In the case of `CN1CCC(N(C)C(=O)C=Cc2cn(-c3ccccc3)nc2-c2cc3ccccc3o2)CC1`, the growth inhibition in experiment [1] is 5%; in experiment [4], 92% (active). The inhibition is 38% in experiment [2] and 2% in experiment [3]. Also, the outcome in experiment [5], in experiment [6], in experiment [7] and in experiment [8] was inactive.
As for `Fc1cccc2sc(Nc3nc(-c4ccccn4)cs3)nc12`, the growth inhibition is 97% (active) in experiment [1] and 95% (active) in experiment [4]. The inhibition in experiment [2] was 30%; in experiment [3], 6%. Further, the outcome in experiment [5], in experiment [6], in experiment [7] and in experiment [8] was inactive.
Take `O=c1ccc2ccc(F)c3c2n1CC3CN1CCC(NCc2cccc(-c3cccs3)c2)CC1` (configuration not stated): the growth inhibition in experiment [1] was 75% (active); in experiment [4], 100% (active). For the same compound, the inhibition in experiment [2] was 17%; in experiment [3], 0%. For the same compound, the result in experiment [5], in experiment [6], in experiment [7] and in experiment [8] was inactive.
On to `N#Cc1ccc(NC(=NCc2cccnc2)Nc2ccc(-c3ccccc3)cc2)c(O)c1`, for which the growth inhibition in experiment [1] is 46%; in experiment [4], 101% (active). Moreover, the results for the inhibition in experiment [2] and in experiment [3] were 2% and -3%, respectively. For the same compound, the outcome in experiment [5], in experiment [6], in experiment [7] and in experiment [8] was inactive.
Turning to `Cc1nc(-c2nc(N3CCC(C(N)=O)CC3)ncc2-c2ccsc2)sc1C`, the growth inhibition was 33% in experiment [1] and 93% (active) in experiment [4]. Also, the inhibition is -8% in experiment [2] and -11% in experiment [3]. Also, the outcome in experiment [5], in experiment [6], in experiment [7] and in experiment [8] was inactive.
For the compound `C=C[C@]1(C)C[C@@H](OC(=O)c2n[nH]c3ccccc3c2=O)[C@]2(C)[C@H](C)CC[C@]3(CCC(=O)[C@H]32)[C@@H](C)[C@@H]1O`, the growth inhibition in experiment [1] is 84% (active); in experiment [4], 96% (active). The inhibition in experiment [2] is -6%; in experiment [3], 0%. The result in experiment [5], in experiment [6], in experiment [7] and in experiment [8] was inactive.
On to `O=C(/C=C/c1ccc(Cl)c(Cl)c1)NCCCCCN1CCN(C(=O)Nc2ccc(Cl)c(C(F)(F)F)c2)CC1`, for which the figures for the growth inhibition in experiment [1] and in experiment [4] were -3% and 100% (active), respectively. For the same compound, the inhibition was 22% in experiment [2] and 3% in experiment [3]. Moreover, the result in experiment [5], in experiment [6], in experiment [7] and in experiment [8] was inactive.
Consider `NC1CCN(CCc2ccc(NS(=O)(=O)c3ccc(-c4ccccc4)cc3)cc2)CC1`, for which the values for the growth inhibition in experiment [1] and in experiment [4] were 19% and 100% (active), respectively. In addition, the figures for the inhibition in experiment [2] and in experiment [3] were 17% and 0%, respectively. Also, the result in experiment [5], in experiment [6], in experiment [7] and in experiment [8] was inactive.
With `FC(F)(F)c1ccc2nc(-c3ccc(-c4cccc(CNCC5CCCO5)c4)s3)[nH]c2c1` (configuration not stated), the growth inhibition in experiment [1] and in experiment [4] was 99% (active) in each case. Besides, the inhibition in experiment [2] was 37%; in experiment [3], -7%. Further, the result in experiment [5], in experiment [6], in experiment [7] and in experiment [8] was inactive.
In the case of `CN(C)CCn1c(=N)n(CC(O)c2ccc(Cl)c(Cl)c2)c2ccccc21` (configuration not stated), the growth inhibition in experiment [1] was 6%; in experiment [4] it was 99% (active). For the same compound, the inhibition in experiment [2] was 20%; in experiment [3], -2%. In addition, the outcome in experiment [5], in experiment [6], in experiment [7] and in experiment [8] was inactive.
Regarding `CCCN1CCC(c2c[nH]c3ccc(NC(=O)Nc4cccc(Cl)c4Cl)cc23)CC1`, the growth inhibition was 17% in experiment [1] and 100% (active) in experiment [4]. Also, the inhibition in experiment [2] is 30%; in experiment [3] it was 2%. Further, the result in experiment [5], in experiment [6], in experiment [7] and in experiment [8] was inactive.
In the case of `O=C(O)C[C@H](NC(=O)c1cc(-c2ccc3c(c2)OCO3)no1)C(=O)O` (tested in a mixture with another compound), the results for the growth inhibition in experiment [1] and in experiment [4] were -3% and 98% (active), respectively. The values for the inhibition in experiment [2] and in experiment [3] were -4% and -2%, respectively. Moreover, the outcome in experiment [5], in experiment [6], in experiment [7] and in experiment [8] was inactive.
Turning to `O=[N+]([O-])c1cccc(C(Nc2ccccn2)c2ccc3cccnc3c2O)c1` (configuration not stated), the growth inhibition is 29% in experiment [1] and 86% (active) in experiment [4]. Moreover, the figures for the inhibition in experiment [2] and in experiment [3] were 53% (active) and 0%, respectively. Moreover, the outcome in experiment [5], in experiment [6], in experiment [7] and in experiment [8] was inactive.
As for `Cc1cc(-c2ccc3c(c2)CC[C@@H](N[C@@H](C)c2ccccc2)C3)cnc1N`, the growth inhibition in experiment [1] was 7%; in experiment [4], 98% (active). Further, the values for the inhibition in experiment [2] and in experiment [3] were 3% and -2%, respectively. The outcome in experiment [5], in experiment [6], in experiment [7] and in experiment [8] was inactive.
In the case of `COc1ccc(N2CCN(CCCCNC(=O)c3ccc(NC(=O)c4ccc(Cl)c(Cl)c4)cc3)CC2)c(OC)c1`, the growth inhibition in experiment [1] was 98% (active); in experiment [4] it was 101% (active). The inhibition is 23% in experiment [2] and 4% in experiment [3]. Moreover, the outcome in experiment [5], in experiment [6], in experiment [7] and in experiment [8] was inactive.
Take `N#CCCN1CCN(Cc2cccc(-c3ccc(-c4nc5ccc(F)cc5[nH]4)cc3)c2)CC1`: the growth inhibition was 35% in experiment [1] and 100% (active) in experiment [4]. Besides, the results for the inhibition in experiment [2] and in experiment [3] were 18% and -2%, respectively. Besides, the outcome in experiment [5], in experiment [6], in experiment [7] and in experiment [8] was inactive.
As for `Cc1cccc2[nH]c(-c3ccc(-c4ccc(NC(=O)C(C)CN5CCN(C)CC5)cc4)s3)nc12` (configuration not stated), the growth inhibition in experiment [1] was 99% (active); in experiment [4] it was 101% (active). In addition, the inhibition was 17% in experiment [2] and -2% in experiment [3]. Besides, the outcome in experiment [5], in experiment [6], in experiment [7] and in experiment [8] was inactive.
Consider `N#Cc1ccc(-c2ccc(C(=O)NCCCCN3CCC(c4ccc5c(c4OCC(N)=O)CCCC5)CC3)nc2)cc1`, for which the growth inhibition in experiment [1] was 97% (active); in experiment [4] it was 100% (active). The inhibition was 21% in experiment [2] and -4% in experiment [3]. In addition, the result in experiment [5], in experiment [6], in experiment [7] and in experiment [8] was inactive.
For the compound `NC(N)=Nc1nc(-c2cccc(NC(=O)NCc3ccc(OC(F)(F)F)cc3)c2)cs1`, the growth inhibition is 26% in experiment [1] and 100% (active) in experiment [4]. Moreover, the results for the inhibition in experiment [2] and in experiment [3] were -3% and 4%, respectively. For the same compound, the outcome in experiment [5], in experiment [6], in experiment [7] and in experiment [8] was inactive.
